CRE-bla Fsk = alters forskolin-stimulated CRE reporter signaling in CHO cells; CHO CRE-bla reporter (cAMP response element driving beta-lactamase), forskolin EC10, beta-lactamase ratio; Potency, µM (highest dose often 38.2 µM), inactives show at the top dose activity change, negative = inhibition, usual class: activators; 2.5% of 71,000 active; AID 662; active = well fitted activation curve with a large enough effect in the signal ratio, with a control signal flat, not every such curve was filed as active; inconclusive = small, poorly fitted or top-dose-only effect, or effect the other way, or a change in a side signal; the % refers to the signal ratio; note: % of control where 0% means no effect
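Using CellSensor CRE-bla CHO cells in Opti-MEM with 0.5% dialyzed FBS, compounds were titrated with EC10 NKH 477 for 3 h at 37 °C. CCF4 ratio (460/530 nm) gave %Activity; AC50 derived.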
Tau fil binding = tau filament binding; P10636; recombinant tau filaments, thioflavin S fluorescence, 15 h; filaments grown with octadecylsulfate alongside compound; Potency, µM (doses to about 57.1 µM), inactives show at the top dose activity change, negative = inhibition; 2% of 71,000 active; AID 596;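 note: % is set by controls: 0 for no effect and ±100 for the full control effect; actives lower thioflavin S fluorescence by blocking filaments or displacing dye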
Target sequence (P10636 whole entry, looked up): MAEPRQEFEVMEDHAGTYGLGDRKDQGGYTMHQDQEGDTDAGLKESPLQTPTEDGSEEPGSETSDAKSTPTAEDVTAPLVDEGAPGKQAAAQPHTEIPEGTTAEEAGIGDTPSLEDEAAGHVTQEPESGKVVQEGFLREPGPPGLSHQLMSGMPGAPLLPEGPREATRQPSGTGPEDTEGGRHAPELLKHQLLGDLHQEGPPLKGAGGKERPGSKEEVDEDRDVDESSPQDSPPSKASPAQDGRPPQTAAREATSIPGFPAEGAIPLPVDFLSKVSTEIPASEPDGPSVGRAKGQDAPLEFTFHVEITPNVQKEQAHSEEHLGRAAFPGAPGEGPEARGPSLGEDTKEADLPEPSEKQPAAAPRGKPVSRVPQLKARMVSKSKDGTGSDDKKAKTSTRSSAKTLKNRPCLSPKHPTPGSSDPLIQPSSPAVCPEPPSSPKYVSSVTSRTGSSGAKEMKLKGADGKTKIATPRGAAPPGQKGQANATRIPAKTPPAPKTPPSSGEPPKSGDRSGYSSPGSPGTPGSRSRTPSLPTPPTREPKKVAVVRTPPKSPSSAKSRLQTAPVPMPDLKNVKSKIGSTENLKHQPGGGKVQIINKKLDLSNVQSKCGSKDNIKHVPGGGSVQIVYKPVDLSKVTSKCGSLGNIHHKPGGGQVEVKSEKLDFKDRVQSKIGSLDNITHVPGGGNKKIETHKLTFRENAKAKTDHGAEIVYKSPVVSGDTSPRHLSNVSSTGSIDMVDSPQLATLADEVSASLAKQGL
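Quantitative HTS: thioflavine S signal from ODS-induced tau filaments, excited at 450 nm, emission 510 nm. Conditions: 1 uM tau, 30 uM ODS, 15 h at 37 C, pH 7.4.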
HEK293 cAMP ctrl = raises cAMP in parental HEK293 cells, TSHR agonist counter-screen; parental HEK293 CNG cAMP sensor, membrane potential fluorescence; Potency, µM (top dose mostly 57.1 µM), for inactives: at the top dose activation, actives largely listed as activators; 2.5% of 73,000 active; AID 938; note: % of control where 0% means no effect; nearly all actives have a fitted effect of over 55% in size
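Parental HEK 293 cells stably expressing a cAMP-gated CNG channel were loaded with membrane potential dye containing 100 uM RO 20-1724 for 60 min. Compound added for 30 min; depolarization read as fluorescence intensity at 590 nm.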
ERK AVP block = inhibitors of vasopressin-stimulated ERK signaling pathway; AID 995; 0.99% of 72,000 active; HEK293-V1b, vasopressin-stimulated pERK AlphaScreen; Potency, µM (series often up to 57.5 µM), for inactives: at the top dose activity, negative = inhibition, actives largely listed as inhibitors; note: % is set by controls: 0 for no effect and ±100 for the full control effect; nearly all actives have a fitted effect of over 55% in size
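HEK293 cells stably expressing V1b receptor, seeded overnight in 1% FBS, were treated with compounds for 30 min at 37C, then stimulated 5 min with 25 nM vasopressin; phospho-ERK read by AlphaScreen SureFire after lysis.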
TSHR ag = agonists of human thyroid stimulating hormone receptor; Potency, µM (series often up to 57.1 µM), without a hit: at the top dose activation, most hits filed as activators; AID 926; HEK293-CNG-TSHR cells (CNG channel as cAMP sensor), membrane potential dye, cAMP; P16473; 0.48% of 73,000 active; active = well fitted activation curve with a large enough effect in the main read-out, with a control signal flat, not every such curve was filed as active; inconclusive = small, poorly fitted or top-dose-only effect, or a change in a side signal; inactive = no such curve, though single readings can be large or run the other way; % of control where 0% means no effect;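 note: the control signal comes from parental cells without the receptor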
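HEK 293 cells stably expressing TSHR and a cAMP-gated CNG channel; parental CNG-only cells as counterscreen. Cells preloaded 60 min with membrane potential dye plus 100 uM RO 20-1724, then compound 30 min; fluorescence read at 590 nm.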
* = called active by the depositor; ? = inconclusive; . = no result shown; [ ] = dose if it differs, or a comment. Compounds with a hit are over-represented: about 7.6% of the library has one in this group of screens. Unless noted, calls come from the whole dose curve; as a rule, active = well fitted curve in the direction sought with a large enough effect; inconclusive = small, poorly fitted or top-dose-only effect, or another doubt; inactive = no such curve, though single readings can be large; an effect the other way counts as inactive or inconclusive. Potency is the fitted concentration of half-maximal effect.

SMILES | CRE-bla Fsk | Tau fil binding | HEK293 cAMP ctrl | ERK AVP block | TSHR ag
COC(=O)c1ccc(C(NC(=O)OCc2ccccc2)/C(=C/[C@@H](C)C(=O)NCc2ccccc2)c2cccnc2)cc1 (stereo not given in full) | -17.3% | 7.8% | 5.6% | 28.6% | .
Cc1ccc(C2Nc3ccccc3-c3nc4ccccc4n32)o1 (stereo not given) | ? | -1.7% | 20µM* | -9.1% | ?
Cn1c(=O)c2c(SCC(=O)c3ccccc3)nc(C3CC3)nc2n(C)c1=O | ? | 496.1% | 4.8% | . | 0.6%
CNC(=O)[C@@H](Cc1ccccc1)N(C)C(=O)[C@@H](Cc1ccc2ccccc2c1)N(C)C(=O)/C=C/CC(C)(C)N | . | . | 7.9% | 4.7% | 9.2%
O=C(Nc1nc(-c2ccccc2)cs1)c1cccs1 | -9.8% | 27.3% | ? | 15.8µM* | ?
Oc1c(-c2cc(-c3ccco3)[nH]n2)ccc2ccccc12 | -14.5% | 15.8µM* | -26.4% | -15.1% | -14.4%
C#CCCCO/N=C1/C[C@@H](O)[C@@H](O)[C@@H]2[C@@H]3C(=O)N(CC)C(=O)[C@H]3CC[C@@H]12 | . | . | 1.1%[11.4 µM] | -1.8%[11.5 µM] | -1.1%[11.4 µM]
c1ccc2c(N3CCOCC3)nc(-c3ccoc3)nc2c1 | 5.01µM* | -18.8% | 13.5% | -67.0% | .
Cc1ccc2cc3c(NC(=O)C(C)C)nn(C)c3nc2c1 | 15.8µM* | -13.2% | 6.5% | 14.8% | 1.9%
O=C(O)c1cc(-c2ccco2)nc2ccccc12 | -7.0% | 2.3% | 7.0% | -10.6% | 3.7%
COc1ccccc1CNc1cc(-c2ccccc2C(F)(F)F)ncn1 | 6.4% | 1.0% | ? | ? | ?
COC(=O)[C@@]1(Cc2ccc(OC)cc2)[C@H]2c3cc(C(=O)N4CCCC4)n(CCc4ccc(OC)c(Br)c4)c3C[C@H]2CN1C(=O)c1ccccc1 | -6.8% | 9.2% | 5.01µM* | -1.9% | ?
COc1ccc2[nH]cc(CCNc3ccnc(-c4ccccc4C)n3)c2c1 | 0.8% | 15.8µM* | -11.1% | -11.9% | -4.4%
COc1cc(NC(=O)c2ccco2)c(OC)cc1NC(=O)c1cc(OC)c(OC)c(OC)c1 | 3.98µM* | -16.0% | 1.6% | 9.3% | -22.9%
COCCNc1cc(-c2ccccc2C)ncn1 | 1.0% | 8.0% | 5.7% | 2.0% | 6.8%
O=C(CCN1C(=O)c2ccccc2C1=O)N1CCN(C(=O)c2ccccc2)CC1 | 17.6% | 10.0% | 28.5% | 0.1% | 25.1µM*
CC1(C)C(=O)C(c2ccccc2)=C2CN3C(=O)N(CCc4ccccc4)C(=O)C3(Cc3ccc(F)cc3)C=C21 (stereo not given) | -18.7% | -0.1% | 21.1% | -8.1% | 2.6%
O=C(O)c1cccc(N2CCCC2=O)c1 | 0.0% | -4.7% | -1.2% | 17.6% | -2.6%
CCc1c(C#N)c(SCc2c(C)noc2C)nc2c1C(=O)CC(C)(C)C2 | ? | 3.2% | 12.6µM* | 15.3% | ?
COCC(=O)N1CCC[C@@]2(CCN(C(=O)Nc3cccc(F)c3)C2)C1 | -0.9% | 4.0% | -6.3% | 5.7% | -1.3%
CN1/C(=C/C(=O)c2nc(S(C)(=O)=O)ncc2Cl)C(C)(C)c2ccccc21 | ? | 10µM* | -11.5% | 13.4% | -4.3%
CSCC[C@@H]1NC(=O)C/C=C\[C@@H](C)COC(=O)[C@H](C)COC1=O | . | . | -0.1%[11.4 µM] | 4.7%[11.5 µM] | -6.3%[11.4 µM]
CNC(=O)[C@H](C)/C=C(\c1cccnc1)C(NC(=O)OCc1ccccc1)c1ccc(C(=O)OC)cc1 (stereo not given in full) | -10.4% | 5.0% | 6.5% | 3.0% | 1.4%
O=C(O)C(NS(=O)(=O)c1cccc2cccnc12)c1ccccc1 (stereo not given) | -12.2% | -7.7% | 1.6% | . | -4.7%
COC(=O)Cc1c(C)c2ccc(OC(=O)c3ccco3)cc2oc1=O | 10µM* | -2.1% | 11.7% | 3.98µM* | -1.0%
SMILES | CRE-bla Fsk | Tau fil binding | HEK293 cAMP ctrl | ERK AVP block | TSHR ag
Cc1nn(CCC(=O)O)c2nc(-c3cccnc3)cc(C(F)(F)F)c12 | 10µM* | 1.8% | -7.6% | ? | 2.0%
CCOC(=O)c1sc(NC(=O)CSc2ccccn2)c(C#N)c1C | -13.9% | -8.6% | 8.2% | -19.6% | 15.3%
Nc1nc2c(c(=O)[nH]1)CN(c1ccc(S(N)(=O)=O)cc1)CN2 | -0.3%[7.6 µM] | 0.5%[11.4 µM] | -2.4%[11.4 µM] | 6.2%[11.5 µM] | -0.8%[11.4 µM]
CCC(C)(C)NC(=O)C(c1ccc(C)o1)N(Cc1cccs1)C(=O)Cn1nnc2ccccc21 (stereo not given) | -1.9% | 180.1% | 15.8µM* | -8.6% | ?
Nc1c(C(=O)NCCN2CCOCC2)c2nc3ccccc3nc2n1-c1ccc2c(c1)OCO2 | 27.3% | -12.9% | 17.9% | ? | .
COc1cc(OC)c(OC)cc1CNc1cc(C)ccc1OC | 20.0% | ? | 6.6% | 25.1µM* | .
CN(C)c1nc(-c2ccoc2)nc2ccccc12 | 12.6µM* | 15.8µM* | 6.1% | -10.4% | 6.4%
N#Cc1c(/N=C/c2ccco2)sc2c1CCC2 | 0.8% | 15.8µM* | -7.1% | -9.5% | -1.8%
C[C@@]1(O)CCOC(=O)C1 | -0.7%[17.1 µM] | -1.4%[25.6 µM] | 7.5%[25.6 µM] | -4.5%[25.7 µM] | -3.7%[25.6 µM]
COc1ccc(NC(=O)CSc2nnc(-c3ccccc3Cl)n2Cc2ccco2)c(OC)c1 | -5.6% | -13.1% | 20µM* | -3.7% | ?
CN1/C(=C\C(=O)COc2ccc3c(c2)OCO3)C(C)(C)c2ccccc21 | -11.3% | -23.8% | 31.6µM* | ? | ?
COc1cc2c(C(=O)NCCCN3CCN(c4cccc(Cl)c4)CC3)cn(C)c(=O)c2cc1OC | 3.98µM* | 59.7% | 10.1% | 7.8% | 4.2%
C[C@@H]1C(=O)O[C@H]2[C@@H](O)[C@@]34[C@H]5C[C@H](C(C)(C)C)[C@@]36[C@H](OC(=O)[C@@H]6O)O[C@@]4(C(=O)O5)[C@@]12O | ? | ? | 5.5% | . | -5.2%
CC(C)CN1CCc2nc(-c3ccccc3)c3c(c2CC1)COC(C)C3 (stereo not given) | . | . | 1.0%[11.4 µM] | 6.3%[11.5 µM] | -5.0%[11.4 µM]
CC1(C)CC(=O)C2=C(C1)Oc1ncn(Cc3ccco3)c(=N)c1C2c1ccccc1 (stereo not given) | 12.0% | 15.8µM* | 12.4% | 7.1% | -25.1%
COc1ccc2[nH]cc(CCNc3ccnc(-c4ccc(C(=O)N(C)C)cc4)n3)c2c1 | 2.51µM* | -5.7% | -5.0% | -21.5% | 6.7%
COc1ccc(O[C@H]2C=C[C@@H](c3ccccc3)O[C@H]2COC(=O)CC/C(C)=N\OC[C@@H](O)COCc2ccco2)cc1 | . | . | 21.3%[11.4 µM] | -11.2%[11.5 µM] | 5.3%[11.4 µM]
O=C1CCCN1CCCNc1ncnc2c1[nH]c1ccc(Cl)cc12 | 1µM* | 6.1% | 3.3% | ? | 4.4%
COC(=O)[C@@H]1CC[C@H](C)[C@@H](c2ccc(C)cc2)N1C(=O)c1ccc(/C=N\O[C@@H]2O[C@H](COC(C)=O)[C@H](OC(C)=O)[C@H](OC(C)=O)[C@H]2OC(C)=O)cc1 | . | . | 25.4%[11.4 µM] | 9.8%[11.5 µM] | 2.4%[11.4 µM]
N#Cc1nc(COc2ccc(F)cc2)oc1N1CCCC1 | 7.9% | 6.1% | ? | 16.1% | ?
O=C1c2ccccc2C(Nc2ccc3c(c2)OCO3)N1Cc1ccc2c(c1)OCO2 (stereo not given) | 9.7% | 10µM* | ? | 2.3% | ?
CC(C)[C@H](NC(=O)OC(C)(C)C)[C@@H](O)CC(=O)OC(C)(C)C | . | . | -3.5%[11.4 µM] | 2.3%[11.5 µM] | -7.8%[11.4 µM]
CCOC(=O)c1sc(NCc2ccco2)c(-c2nc3ccccc3s2)c1N | ? | 9.6% | -18.1% | -21.5% | -13.4%
